The results in this text go back to PubChem BioAssay AID2242 (National Center for Advancing Translational Sciences (NCATS), 2010).

In all, about 200,000 compounds went through this assay and about 720 (0.36%) were called active. Roughly 8% stayed inconclusive and do not appear here. The call rests on the fitted dose curve; in most records, active means well fitted activation curve with a large enough effect; inconclusive means small, poorly fitted or top-dose-only effect, or effect the other way, or another doubt; inactive means flat fitted curve, though single readings scatter. Some of the results follow.
Potency means the concentration at half of the fitted maximal effect.

The target in this assay is Lysosomal alpha-glucosidase (Homo sapiens) (UniProt P10253). Description: qHTS Assay for Activators of Human alpha-Glucosidase as a Potential Chaperone Treatment of Pompe Disease. Further: nearly all actives have a fitted effect of over 80% in size. As to conditions: purified enzyme, 4-MU-alpha-glucoside fluorescence, 20 min. The text has this:
NIH Chemical Genomics Center [NCGC] NIH Molecular Libraries Probe Production centers Network [MLPCN] MLPCN Grant: 1R03MH084841-01 Assay Submitter (PI): Wei Zheng NCGC Assay Overview: Alpha-glucosidase is responsible for hydrolysis of terminal, non-reducing 1,4-linked alpha-D-glucose residues with release of alpha-D-glucose. It is a lysosomal hydrolase that is required for the degradation of a small percentage (1-3%) of cellular glycogen in human. Deficiency of this enzyme results in glycogen-storage disease type II (GSDII), also referred to as Pompe disease, an autosomal recessive disorder. Structurally normal glycogen is accumulated in lysosomes and cytoplasm in affected patients, primarily in muscle tissues. Excessive glycogen storage within lysosomes may interrupt normal functioning of other organelles and leads to cellular injury. In turn, this leads to enlargement and dysfunction of the entire organ involved (eg, cardiomyopathy and muscle weakness). It has reported that the improper folding and trafficking of alpha-glucosidase resulting from the genetic mutations may account for a significant number of Pompe patients. […] We optimized this alpha-glucosidase assay in 1536-well plate format for identifying the novel small molecule inhibitors with the structures other than the sugar analogs in order to develop the new pharmacological chaperones, but are also able to detect potential activators. In conjunction with assays against alpha-galactosidase (AID 1467), fluorogenic false positive compounds can be identified.
NCGC Assay Protocol Summary: This is a fluorogenic enzyme assay with 4-methylumbelliferyl-alpha-D-[…] as the substrate and human alpha-glucosidase as the enzyme preparation. Upon the hydrolysis of this fluorogenic substrate, the resulting product, 1. 4-methyllumbelliferone, can be excited at 365 nm and emits at 440 nm which can be detected by a standard fluorescence plate reader. Data were normalized to the controls for basal activity (without enzyme) and 100% activity (with enzyme). In the AC50 values were determined from concentration-response data modeled with the standard Hill equation. Assay buffer: 50 mM citric acid (titrated with potassium phosphate to pH 5.0), 0.005% Tween-20, pH 5.0. (pH 5.0 is an optimal condition for this enzyme assay) 1536-well assay protocol for the human alpha-glucosidase: (1) Add 2 ul/well of enzyme (4 nM final) (2) Add 23 nL compounds in DMSO solution. The final titration was 0.7 nM to 77 uM. (3) Add 1 ul of substrate (400 uM final) (4) Incubate at room temperature for 20 min. (5) Add 2 ul stop solution (1M NaOH and 1M Glycine mixture, pH 10) (6) Detect the assay plate in a ViewLux plate reader (PerkinElmer) with Ex=365 nm and Em=440nm. Keywords: Alpha-glucosidase, Pompe Disease, pharmacological chaperone, chaperone therapy, high throughput screening, alpha-glucosidase inhibitor, MLSMR, MLSCN, NIH Roadmap, qHTS and NCGC
(In general: qHTS replaces the single test concentration by a dilution series.)
For `CC(C)(C)OC(=O)c1c(N)n(Cc2ccco2)c2nc3ccccc3nc12`, the Potency is 35.5 µM (active).
Under `CCOP(=O)(OCC)c1nc(-c2cccc3ccccc23)oc1N1CCCCC1` stands 35.5 µM (active).
Under `CCOP(=O)(OCC)c1nc(-c2cccc3ccccc23)oc1NCCc1ccc(OC)cc1` stands 31.6 µM (active); under `Nc1c(C(=O)OC2CCCCC2)c2nc3ccccc3nc2n1CC1CCCO1` (centres undefined), 35.5 µM (active).
Take `COC(=O)c1ccc(C(=O)OC)c(NC(=O)Oc2ccccc2)c1`: the Potency was 31.6 µM (active).
As to `COCCCn1c(N)c(C(=O)OC(C)COC)c2nc3ccccc3nc21` (centres undefined), the Potency was 39.8 µM (active).
Under `COc1ccc(-c2cc(=NCCC(=O)O)c3cc(C)ccc3o2)cc1` stands 28.2 µM (active); under `CCCCn1c(NC(=O)c2ccc(Br)o2)c(C(=O)OCC)c2nc3ccccc3nc21`, 35.5 µM (active).
With `CC(C)CCOC(=O)c1c(N)n(CC2CCCO2)c2nc3ccccc3nc12` (centres undefined), the Potency is 39.8 µM (active).
`CC(C)OCCCNC(=O)c1c(N)n(CC2CCCO2)c2nc3ccccc3nc12` (centres undefined): the Potency was 39.8 µM (active).
Under `CC(C)CCn1c(N)c(C(=O)NCc2cccs2)c2nc3ccccc3nc21` stands 28.2 µM (active).
In the case of `CCOC(=O)c1c(N)n(Cc2ccc(OC)cc2)c2nc3ccccc3nc12`, the Potency is 25.1 µM (active).
The figure for `CCOC(=O)c1c(N)n(CCCOC(=O)c2ccco2)c2nc3ccccc3nc12` is 35.5 µM (active); for `O=C(c1cc2c(s1)-c1ccccc1OC2)N1CCC2(CC1)OCCO2` it is 39.8 µM (active).
Under `CC(C)CCn1c(N)c(C(=O)OCC2CCCO2)c2nc3ccccc3nc21` (centres undefined) stands 31.6 µM (active).
The figure for `CCOP(=O)(OCC)c1nc(-c2cccc3ccccc23)oc1N1CCOCC1` is 39.8 µM (active).
Take `COCCN1Cc2cc(=O)n3c([nH]c4ccccc43)c2C1=N`: the Potency is 31.6 µM (active).
Turning to `CCCCCn1c(N)c(C(=O)NCCN2CCOCC2)c2nc3ccccc3nc21`, the Potency is 35.5 µM (active).
For `CC(=O)N1CCC2(CC1)CC(=O)c1cc(OCC(=O)N3CCC4(CC3)OCCO4)ccc1O2`, the Potency was 31.6 µM (active).
For `CCOC(=O)c1c(N)n(Cc2ccco2)c2nc3ccccc3nc12`, the Potency was 39.8 µM (active).
Under `CCCNC(=O)c1c(N)n(CC2CCCO2)c2nc3ccccc3nc12` (centres undefined) stands 31.6 µM (active).
Under `COC(=O)c1c(N)n(Cc2ccc(OC)cc2)c2nc3ccccc3nc12` stands 35.5 µM (active); under `CN1CCc2c(C#N)c(Cl)nc(Cl)c2C1`, 35.5 µM (active); under `COP(=O)(OC)c1nc(-c2cccc3ccccc23)oc1NCCc1ccccc1`, 31.6 µM (active).
Under `CCCCn1c(N)c(C(=O)OCC2CCCO2)c2nc3ccccc3nc21` (centres undefined) stands 35.5 µM (active).
On to `COCCCn1c(N)c(C(=O)OCCOC)c2nc3ccccc3nc21`, for which the Potency was 31.6 µM (active).
The figure for `Nc1c(C(=O)NCCN2CCOCC2)c2nc3ccccc3nc2n1Cc1ccco1` is 39.8 µM (active); for `COP(=O)(OC)c1nc(-c2cccc3ccccc23)oc1N1CCCCC1` it is 35.5 µM (active); for `CCC(C)OC(=O)c1c(N)n(Cc2cccs2)c2nc3ccccc3nc12` (centres undefined) it is 35.5 µM (active).
Under `COCCNC(=O)c1c(N)n(Cc2ccco2)c2nc3ccccc3nc12` stands 31.6 µM (active).
Take `N#CC1=C(N)Oc2c(c(=O)oc3ccccc23)C1c1ccc(OC(=O)N2CCOCC2)cc1` (centres undefined): the Potency is 35.5 µM (active).
The figure for `COCCOC(=O)c1c(N)n(Cc2ccco2)c2nc3ccccc3nc12` is 35.5 µM (active); for `CC(C)OC(=O)c1c(N)n(CC2CCCO2)c2nc3ccccc3nc12` (centres undefined) it is 35.5 µM (active); for `CCCOC(=O)c1c(N)n(Cc2cccs2)c2nc3ccccc3nc12` it is 39.8 µM (active).
The figure for `COCCOC(=O)c1c(N)n(Cc2ccc(OC)cc2)c2nc3ccccc3nc12` is 35.5 µM (active).
For the compound `COCCOC(=O)c1c(N)n(Cc2ccccc2)c2nc3ccccc3nc12`, the Potency is 35.5 µM (active).
Under `N#Cc1c(Cl)nc(Cl)c2c1CCN(Cc1ccccc1)C2` stands 31.6 µM (active).
`COc1ccc(-c2cc(=NCCCCCC(=O)O)c3cc(C)ccc3o2)cc1`: the Potency was 31.6 µM (active).
`COc1ccc(CNc2oc(-c3cccc4ccccc34)nc2P(=O)(OC)OC)cc1`: the Potency was 35.5 µM (active).
